High-throughput results: PubChem, National Center for Advancing Translational Sciences (NCATS)
Tb PYK inh: inhibitors of Trypanosoma brucei pyruvate kinase; AID 624173; TbPYK enzyme, Kinase-Glo Plus ATP luminescence, 45 min; Q57TT1; 0.12% of 410,000 active; Potency, µM (highest dose often 76.8 µM), for inactives: at the highest dose activity, negative = inhibition, actives largely listed as inhibitors; also: potency is read from the fitted curve at half-maximal effect; % is scaled to controls: 0 for no effect and ±100 for the full control effect; nearly all actives have a fitted effect of over 50% in size
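ADP (130 uM final) triggers the TbPYK reaction after compound addition; incubation is 45 min at room temperature. Kinase-Glo Plus is then added and luminescence imaged. Normalized data are fitted to concentration-effect curves.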
FBPA Giardia inh: blocks Giardia fructose-bisphosphate aldolase activity; A8B2U2; purified Giardia FBPA; Potency, µM (series often up to 59.6 µM), for the others: at the highest dose activity, negative = inhibition, usual class: inhibitors; 0.71% of 290,000 active; also: potency is read from the fitted curve at half-maximal effect; % is scaled to controls: 0 for no effect and ±100 for the full control effect; nearly all actives have a fitted effect of over 55% in size
Target sequence (A8B2U2 whole entry, looked up): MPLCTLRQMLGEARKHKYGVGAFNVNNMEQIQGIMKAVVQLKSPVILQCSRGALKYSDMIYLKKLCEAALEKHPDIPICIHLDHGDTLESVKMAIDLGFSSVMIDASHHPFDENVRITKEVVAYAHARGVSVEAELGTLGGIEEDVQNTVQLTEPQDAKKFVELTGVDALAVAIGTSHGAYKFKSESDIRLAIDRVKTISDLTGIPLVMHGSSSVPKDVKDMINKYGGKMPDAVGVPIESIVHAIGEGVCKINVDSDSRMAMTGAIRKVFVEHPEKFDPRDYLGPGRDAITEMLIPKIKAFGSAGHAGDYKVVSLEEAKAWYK
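Giardia FBPA (40 nM reagent) was preincubated 10 min at RT with compound (up to 57.5 uM final), then substrate plus GAPDH/TPI/NAD/arsenate coupling system with diaphorase/resazurin was added; resorufin fluorescence (525/598 nm) was read after 20 min.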
LmPK inh: inhibitors of Leishmania mexicana pyruvate kinase; Q27686; purified LmPK, Kinase-Glo ATP luminescence, 1 h; Potency, µM (titrated, usually from 57.5 µM), for the others: top-dose activity change, negative = inhibition, hits mostly inhibitors; 0.37% of 290,000 active; AID 1721; also: potency is read from the fitted curve at half-maximal effect; % is scaled to controls: 0 for no effect and ±100 for the full control effect
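Screened at intermediate enzyme activity to detect both inhibitors and activators: LmPK at 0.1 nM, with a 0.5 nM enzyme column as activation reference. PEP 0.5 mM, ADP 0.1 mM; ATP detected by luminescence after 1 h.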
Shiga inhibitor: inhibitors of Shiga toxin in Vero cells; 9.2% of 290,000 active; inhibition, % at 38.7 µM; Vero cells, Shiga toxin protein synthesis inhibition reporter; in the data active = inhibition mostly above about 28%, no sharp cut-off; inactive = mostly below about 43%; also: 0% is about no effect
Sm TGR inh: blocks Schistosoma mansoni thioredoxin glutathione reductase; purified TGR, DTNB reduction, TNB absorbance 405 nm; Potency, µM (doses to about 114 µM), for inactives: at the highest dose activity change, negative = inhibition, hits mostly inhibitors; 3% of 360,000 active; AID 485364; also: potency is read from the fitted curve at half-maximal effect; % is scaled to controls: 0 for no effect and ±100 for the full control effect; nearly all actives have a fitted effect of over 60% in size
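Kinetic colorimetric format: TGR-catalysed, NADPH-driven DTNB reduction monitored via TNB absorbance. Enzyme dispensed at 20 nM; compound exposure 15 min at room temperature before reaction start.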
CHX counter: affects cycloheximide protein synthesis inhibition readout, counter-screen | cell reporter, cycloheximide protein synthesis inhibition counterscreen | max response, % | 12% of 300,000 active | AID 2314; in the data active = max response mostly above about 13%, no sharp cut-off; inactive = mostly below about 14%; also: read at 38.3 µM for the half of the compounds with a filed dose; 0% is about no effect
Active calls of the source: *; [ ] = another dose, or the depositor's remark. Shown is part of a subset that was picked to be rich in hits. Unless noted, calls follow the shape of the dose curve; as a rule, active = well fitted curve in the direction sought with a large enough effect; inconclusive = small, poorly fitted or top-dose-only effect, or another doubt; inactive = no such curve, though single readings can be large; an effect the other way counts as inactive or inconclusive.

Screening Cc1ccccc1NC(=O)c1ccccc1O returned Tb PYK inh 2%, FBPA Giardia inh -2%, LmPK inh -6%, Shiga inhibitor 20, Sm TGR inh 0% and CHX counter 24*.
Cc1ccc(S(=O)(=O)NCCc2cn3nc(C)c(C)nc3n2)cc1C was read as Tb PYK inh 0%, FBPA Giardia inh -11%, LmPK inh -2%, Shiga inhibitor -7, Sm TGR inh -8% and CHX counter -3.
Screening COc1cccc(/C=N/NC(=O)CCCC(=O)NC2CCCCC2)c1 returned Tb PYK inh -2%, FBPA Giardia inh 2%, LmPK inh -3%, Shiga inhibitor 3, Sm TGR inh -3% and CHX counter -2.
Screening CN1CCN(/N=C/c2ccc(Br)cc2)CC1 returned Tb PYK inh 3%, FBPA Giardia inh 2%, LmPK inh 7%, Shiga inhibitor 55, Sm TGR inh 8% and CHX counter 47*.
Cc1ccc(-c2csc(N3C(=N)SCC3=O)n2)cc1 was read as Tb PYK inh -2%, FBPA Giardia inh -3%, LmPK inh 4%, Shiga inhibitor 42*, Sm TGR inh 7% and CHX counter 36*.
`CCC(C)(O)c1[nH]c2ccc(C(=O)OC)cc2c1C` (stereo not drawn) gave Tb PYK inh 1%, FBPA Giardia inh -9%, LmPK inh -3%, Shiga inhibitor 34*, Sm TGR inh -26% and CHX counter 22*.
Screening COc1ccccc1OC(C)C(=O)N1CCN(CCc2ccccn2)CC1 (stereo not drawn) returned Tb PYK inh 0% and Sm TGR inh 1%.
For Cn1c(N)c(C(=O)COC(=O)COc2ccc(Cl)cc2Cl)c(=O)n(C)c1=O the results were Tb PYK inh 1%.
O=C(NC1CCOC1)c1cc(COc2cccc(C(F)(F)F)c2)on1 (stereo not drawn) was read as Tb PYK inh 9%, LmPK inh 0%, Shiga inhibitor 66*, Sm TGR inh -24% and CHX counter 41*.
Screening CC(=O)Nc1cccc(C(=O)N/N=C/c2ccc(C)o2)c1 returned Tb PYK inh -5%, FBPA Giardia inh -7%, LmPK inh 0%, Shiga inhibitor 17, Sm TGR inh -14% and CHX counter 11.
`N#C/C(=C\c1ccc(OCc2ccc(C(=O)O)cc2)cc1)C(=O)NCc1ccccc1` gave Tb PYK inh -9%, FBPA Giardia inh 0%, LmPK inh 4%, Sm TGR inh 10% and CHX counter -2.
For CCCN1CCN(CCNC(=O)Nc2cc(C)ccc2C)CC1 the results were Tb PYK inh 2%, FBPA Giardia inh 3%, LmPK inh 0%, Shiga inhibitor -14, Sm TGR inh 12% and CHX counter -1.
For CCCc1cnc2c(c1SCC(=O)N1CCC(C)CC1)c(=O)n(C)c(=O)n2C the results were Tb PYK inh -9% and Sm TGR inh 10%.
Screening Cc1ccc(N=C2S/C(=C\c3cn(CC(=O)O)c4ccccc34)C(=O)N2C)cc1 returned Tb PYK inh -3%, FBPA Giardia inh 5%, LmPK inh 4%, Shiga inhibitor 7, Sm TGR inh -13% and CHX counter 4.
`O=C1Nc2ccc(NS(=O)(=O)c3cccs3)c3cccc1c23` gave Tb PYK inh 6%, FBPA Giardia inh 8.9µM*, LmPK inh 3%, Shiga inhibitor 9, Sm TGR inh -4% and CHX counter 12.
For O=C(N/N=C/C=C/c1ccc2c(c1)OCO2)C(O)c1ccccc1 (stereo not drawn) the results were Tb PYK inh -6%, FBPA Giardia inh 0%, LmPK inh 3%, Shiga inhibitor 47*, Sm TGR inh 7% and CHX counter 11.
Screening Cc1cccc(NC(=O)CCS(=O)(=O)c2ccc3c(c2)oc(=O)n3C)c1 returned Tb PYK inh -2%, LmPK inh -9%, Shiga inhibitor -7, Sm TGR inh inconclusive and CHX counter -7.
`COC(=O)c1ccc(C(NC(=O)OCc2ccccc2)/C(=C/[C@@H](C)C(=O)NCc2ccc(OC)c(O)c2)c2cccnc2)cc1` (stereo partly drawn) gave FBPA Giardia inh -11%.
`CC(=O)c1ccc(OCc2ncc(C(F)(F)F)cc2Cl)cc1` gave Tb PYK inh -4%, FBPA Giardia inh -1%, LmPK inh -2%, Shiga inhibitor 76*, Sm TGR inh 0% and CHX counter 36*.
COc1ccc(-c2nc3ccccc3s2)cc1O was read as Tb PYK inh -19%, FBPA Giardia inh -3%, LmPK inh 16µM*, Shiga inhibitor 15, Sm TGR inh 4% and CHX counter 7.
Fc1ccc(-c2csc(-c3ccncc3)n2)cc1 was read as Tb PYK inh 0%, FBPA Giardia inh 3%, LmPK inh -15%, Shiga inhibitor 49*, Sm TGR inh 0% and CHX counter 31*.
For CSc1nsc(/C=C/Nc2ccc(C)c(C)c2)c1C#N the results were Tb PYK inh 0%, FBPA Giardia inh inconclusive, LmPK inh 7%, Shiga inhibitor 45*, Sm TGR inh -2% and CHX counter 28.
For COc1ccc2nc3oc(C(=O)NC4CCN(Cc5ccccc5)CC4)cc3cc2c1 the results were Tb PYK inh 0%, FBPA Giardia inh 1%, LmPK inh -8%, Shiga inhibitor 31*, Sm TGR inh -9% and CHX counter 17.
`Cc1cccc(N(CC(=O)N(C)Cc2ccccc2)S(=O)(=O)c2ccccc2)c1C` gave Tb PYK inh 2% and Sm TGR inh 9%.
Cc1c(NS(=O)(=O)c2ccc3c(c2)OCCO3)cccc1-c1nc2cccnc2s1 was read as Tb PYK inh -4%, FBPA Giardia inh 30%, LmPK inh 4%, Shiga inhibitor 2, Sm TGR inh -3% and CHX counter 16.
`Cc1nc2nc(-c3ccco3)nn2c(C)c1Cl` gave Tb PYK inh 1%, FBPA Giardia inh 0%, LmPK inh -14%, Shiga inhibitor 8, Sm TGR inh 22µM* and CHX counter 14*.
COc1ccc(NC(=O)C2(c3cccs3)CCOCC2)cc1Cl was read as Tb PYK inh 6% and Sm TGR inh 3%.
COc1cccc(N2CCN(S(=O)(=O)c3ccc(-c4ccno4)cc3OC)CC2)c1 was read as Tb PYK inh 1% and Sm TGR inh -1%.
Cc1nn(-c2ccc(F)cc2)c(Cl)c1/C=N/NC(=O)c1cccs1 was read as Tb PYK inh -1%, FBPA Giardia inh 5%, LmPK inh 4%, Shiga inhibitor 59*, Sm TGR inh 0% and CHX counter 30*.
For O=C(NC(NNc1ccc([N+](=O)[O-])cc1)(C(F)(F)F)C(F)(F)F)c1ccc(F)cc1 the results were Tb PYK inh 5%, FBPA Giardia inh -10%, LmPK inh -1%, Shiga inhibitor 5, Sm TGR inh 32µM* and CHX counter 0.
